Compounds without any hit were thinned out: in the full panel of roughly 83,000, 20% have a hit.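 Single-concentration screen, 48 h exposure, 96-well plates. Endpoint: percent growth. Below 10 = active.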 Unmarked numbers belong to inactive results. Active and inactive are the calls of the source.
These compounds were tested on SF-295 CNS (assay: NCI-60 one-dose screen, 48 h (100 = growth as untreated, 0 = no growth, -100 = all killed)). Conditions: 10 µM unless noted.

| SMILES | growth |
| --- | --- |
| C=CC(=O)Nc1cccc(-c2nc(SC)nc(NCc3ccccc3)c2C#N)c1 | 67.8% |
| COC(=O)c1cccc(NC(=O)c2ccc(-c3cccc(N)c3)o2)c1 | 98.4% |
| N#Cc1c(-c2ccc(Cl)cc2)nc(N=Nc2c(O)[nH]c3ccc(Cl)cc23)nc1N1CCOCC1 | 102% |
| N#CN1CCC[C@H]1C(=O)N1CCc2c(-c3[nH]nc4ncccc34)cccc21 | -14.3% (active) |

What follows are compounds tested on SF-539 CNS in the same assay as above. Conditions: 10 µM unless noted.

| SMILES | growth |
| --- | --- |
| Nc1ccc(S(=O)(=O)O)c2ccc(N=Nc3ccc(N=Nc4ccc(S(=O)(=O)O)cc4)c4ccccc34)c(O)c12 | 123% |
| CSc1ccc(-c2n[nH]nc2-c2cc3ccccc3s2)cc1 | 50.2% |
| COc1ccc(C(=O)COc2ccc(/C=C3\COc4ccc(OC)cc4C3=O)cc2)cc1 | 105% |
| COc1cc(C=Nc2oc(-c3ccccc3)c(-c3ccccc3)c2C#N)cc(CN2CCCCC2)c1O | 101% |
| O=C1CC[C@H](c2ccc(O)c3c2C(=O)[C@@H]2O[C@@H]2C3=O)c2cccc(O)c21 | 75% |
| C#CC(F)(F)[C@]1(O)CC[C@H]2[C@@H]3CCC4=CC(=O)CCC4=C3[C@@H](c3ccc(C(C)=O)cc3)C[C@@]21C | -81.9% (active) |
| O=C(Cc1ccccc1Nc1c(Cl)cccc1Cl)NN1C(=O)/C(=C/c2ccc(Br)cc2)SC1=S | 93.6% |
| Cc1nn(-c2cc(=O)[nH]c3ccccc23)c(N)c1C#N | 95% |
| CCn1c(Cc2ccccc2Nc2c(Cl)cccc2Cl)nnc1SCC(=O)NN1C(=O)/C(=C/c2cc(OC)c(O)c(OC)c2)SC1=S | 13% |
| Cc1cc(C)nc(SC2=C(Nc3cc(Cl)ccc3O)C(=O)N(Cc3ccccc3)C2=O)n1 | 118% [30 µM] |
| CCN(CC)c1ccc(/C=N\NC(=O)/C=C/C=C/c2ccc3c(c2)OCO3)c(O)c1 | 22.7% |
| N#Cc1cnn(-c2nc3c(Cl)cccc3s2)c1N | 82.2% |
| COc1ccc(S(=O)(=O)N2CC3(COC3)C2)cc1NC(=O)c1[nH]c(C)c2c1CCCCC2=O | 45.3% |
| Cn1cc(C(=O)c2nc(-c3c[nH]c4ccc(F)cc34)no2)c2cc(F)ccc21 | 95.1% |
| O=C1C=C(OCC=C(Cl)Cl)C(=O)c2ccccc21 | 93.2% |
| Cc1cc(C)nc(SC2=C(Nc3cccc(Cl)c3)C(=O)N(Cc3ccccc3)C2=O)n1 | 69.7% [30 µM] |
| O=c1cc(CSc2nnc(-c3ccc(F)cc3)o2)c2ccc3ccccc3c2o1 | 98.1% |
| CCCn1c(=O)[nH]c(N)c([C@H]2c3ccccc3Oc3[nH]c(=O)n(CCC)c(=O)c32)c1=O | 100% |
| O=C(CCN1C(=O)/C(=C/c2ccc(Cl)cc2)SC1=S)NCCCN1CCOCC1 | 93.7% |
| Cc1nc2ccccc2n1C(=O)C[C@@H]1NC(=S)NC1=O | 98.6% |

| SMILES | growth |
| --- | --- |
| O=C(N=Nc1c(O)[nH]c2ccc(Br)cc12)c1cc(-c2ccccc2)on1 | 97.6% |
| C=C(C)C(=O)Nc1ccc(NC(C)C)cc1 | 100% |
| CC(O)CN1CC(O)=C(c2nc3ccccc3s2)C1=N (stereo not drawn) | 104% |
| O=c1c2c3c(sc2nc(N/N=C/c2cn(-c4ccccc4)nc2-c2ccc(Cl)cc2)n1Cc1ccccc1)CCCC3 | 95.9% |
| COc1cccc(-c2nn(C(C)(C)C)cc2-c2ccnc(NCCCNS(=O)(=O)c3ccc(C)cc3)c2)c1 | 115% |
| CSc1nc(Nc2cccc(NC(=O)CCl)c2)c(C#N)c(-c2cccc([N+](=O)[O-])c2)n1 | 73.3% |
| CSc1nc(Nc2cccc(NC(=O)/C(C#N)=C/c3c(Cl)cccc3Cl)c2)c(C#N)c(-c2cccc([N+](=O)[O-])c2)n1 | 65.2% |
| COc1ccc(-c2nc3ccc(-c4nc5ccc(N6CCN(c7ccccc7)CC6)cc5[nH]4)cc3[nH]2)cc1OC | 17.5% |
| COc1ccc(CCNc2nc3c(c(=O)n(Cc4ccc(Br)cc4)c(=O)n3C)n2C)cc1OC | 88.5% |
| C=CCSSc1ncnc2c1ncn2C1OC(CO)C(O)C1O (stereo not drawn) | 19.9% |
| Cc1ccc(NC(=O)C2CCC(CN3CCN(C)CC3)CC2)cc1Nc1nccc(-c2cccnc2)n1 (stereo not drawn) | 63.4% |
| COc1cc(/C=C/c2cc(O)c3cc(C(C)=O)c(=O)oc3c2)cc2c1O[C@]1(C)CC[C@@H](O)C(C)(C)[C@H]1C2 | -33.3% (active) |
| C=CC(=O)Nc1cccc(Nc2nc(SC)nc(-c3cccc([N+](=O)[O-])c3)c2C#N)c1 | 76.6% |
| N#C/C(=C\c1ccc(-c2cc(C(F)(F)F)ccc2Cl)o1)c1nc(-c2ccco2)cs1 | 99.3% |
| COCCNc1ccc2c3c(cccc13)C(=O)N(CCN(C)C)C2=O | 22.9% |
| C=CC(=O)Nc1cccc(-c2nc(SC)nc(NCc3ccccc3)c2C#N)c1 | 67.7% |
| COC(=O)c1cccc(NC(=O)c2ccc(-c3cccc(N)c3)o2)c1 | 92.6% |
| N#Cc1c(-c2ccc(Cl)cc2)nc(N=Nc2c(O)[nH]c3ccc(Cl)cc23)nc1N1CCOCC1 | 97.8% |
| N#CN1CCC[C@H]1C(=O)N1CCc2c(-c3[nH]nc4ncccc34)cccc21 | -36.9% (active) |
